We go through 96 molecules from PubChem BioAssay AID686979 (National Center for Advancing Translational Sciences (NCATS), 2013).

Screen size: about 420,000 compounds; about 50,000 (12%) were called active. A call without a number means that no potency is given here. About 26% were inconclusive and are not listed. The call rests on the fitted dose curve; in most records, active means well fitted inhibition curve with a large enough effect; inconclusive means small, poorly fitted or top-dose-only effect; inactive means flat fitted curve, though single readings scatter. Only a selection was taken, and actives are over-represented in it overall.
Potency means the concentration at half of the fitted maximal effect.

The assay can be described thus: qHTS for Inhibitors of human tyrosyl-DNA phosphodiesterase 1 (TDP1): qHTS in cells in presence of CPT. Further: nearly all actives have a fitted effect of over 55% in size. To be noted: chicken DT40 Tdp1-/-;hTDP1 cells + 20 nM CPT, ATP luminescence, 48 h; series mostly up to 46.2 µM. An outline of the steps:
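Cell growth measured by CellTiter-Glo luminescence after a minimum 48 h, 37 C compound exposure with 20 nM CPT in Tdp1-knockout DT40 cells stably expressing hTDP1, seeded 400/well; qHTS titration format.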
Turning to `Cc1ccc2c(Cl)c(C(=O)NCCCn3ccnc3)sc2c1`, the Potency entry was “inactive”. Turning to `COc1ccc(S(=O)(=O)N2CCC(C(=O)NCc3ccco3)CC2)cc1C`, the Potency result is “inactive”. On to `O=C(CCc1ccccc1)Nc1ccc(NC(=O)C2CCCCC2)nc1`, for which the Potency result is “inactive”. With `CC(=O)Nc1cccc(Nc2nc(-c3cccs3)nc3ccccc23)c1`, the Potency is 16.4 µM (active). The same measure, in the same setting: the same measure for `Cc1cc(C)cc(-c2nnc(SCC(=O)NC3CC3)o2)c1`: “inactive”; for `O=C(COc1cc(Cl)c(Cl)cc1Cl)NCCc1ccccn1`: “inactive”; for `COc1cc(C(=O)Nc2ncccc2C)ccc1OCC(=O)N1CCOCC1`: “inactive”.

Turning to `Cc1cc(NC(=O)CCC(=O)N(Cc2ccccc2)C(C(=O)NC2CCCC2)c2ccc(C)o2)no1` (stereo unspecified), the Potency entry was “inactive”.

For `COC(=O)CN1C(C)=Nc2ccc(Br)cc2C1c1ccccc1` (stereo unspecified), the Potency entry is “inactive”. Still for that read-out and setting: as for `CCn1c(C)cc(=O)cc1-c1ccc(Cl)cc1`, the entry is “inactive”; as for `O=c1c2cc(-c3ccccc3)sc2nc2n1N=C(c1cccs1)CS2`, 16.4 µM (active). Still for that read-out and setting: as for `O=C(CSc1nnc(SCc2ccc(F)cc2)s1)Nc1ccc(C(=O)O)cc1`, the entry is “inactive”; as for `Cc1ccccc1Cn1c(=O)[nH]c2ccccc21`, “inactive”. Still for that read-out and setting: as for `C/[N+]([O-])=C\c1ccc([N+](=O)[O-])o1`, the figure is 25.9 µM (active); as for `C/C(CC(=O)Nc1cccc(F)c1)=N\NC(=O)C(=O)NC1CCCCC1`, “inactive”; as for `CCOc1ccc(CCNC(=O)c2cc3c(=O)n(C)c4ccccc4c3n2C)cc1`, 20.6 µM (active). In the case of `O=C(Nc1cc(-c2nc3ccccc3o2)ccc1Cl)c1cc([N+](=O)[O-])ccc1N1CCOCC1`, the Potency entry was “inactive”. The same measure, in the same setting: the same measure for `COc1ccc(C)cc1NC(=O)CCCN1C(=O)NC(C)(C)C1=O`: “inactive”; for `CC(=O)Nc1ccc(/C=N/NC(=O)c2cccs2)cc1`: “inactive”.

Consider `CC(C)Cn1c(N2CCN(C(=O)/C=C/c3ccccc3)CC2)nc2ccccc21`, for which the Potency was 18.4 µM (active).

For `CC(=O)c1ccc(S(=O)(=O)N2CCC(Oc3ccc(-n4cnnn4)cc3)CC2)cc1`, the Potency entry was “inactive”. For the molecule `CCCCCn1c(SCCC(C)C)nc2c1c(=O)[nH]c(=O)n2C`, the Potency result is “inactive”. On the same count and under the same terms, as for `CC1=NNC(=O)C1Cc1c(Cl)cccc1Cl` (stereo unspecified), the entry is “inactive”; as for `CC(C)c1ccc(CC(=O)N2CCC2(C)C(=O)NS(=O)(=O)c2ccc(C(C)(C)C)cc2)cc1` (stereo unspecified), “inactive”; as for `Cc1ccc(Cn2cc(CCC(=O)NCc3ccc(OC(C)C)cc3)c3ccccc32)cc1`, 23.1 µM (active). Same read-out and setting: as for `N#Cc1ccc(C(=O)OCC(=O)NC(=O)NC2CCCCC2)cc1`, the entry is “inactive”; as for `CC(C)(C)OC(=O)N/N=C/c1ccc(C(=O)O)cc1`, “inactive”; as for `CC(C)[C@H]1CC[C@@H](C)C[C@H]1O`, “inactive”.

For the molecule `CCCCOc1ccc(C(=O)NO)cc1`, the Potency was 10 µM (active). Same read-out and setting: as for `CCn1c2c(c(=O)n3ncc(C(=O)N4CCN(c5ccccc5)CC4)c13)CN(Cc1ccc(OC)cc1)CC2`, the figure is 16.4 µM (active). On the same count and under the same terms, as for `CCOC(=O)c1c(-c2ccc(-c3ccccc3)cc2)csc1NC(=O)CCC(=O)O`, the entry is “inactive”. Turning to `COc1ccc(C)cc1-n1c(-c2ccc(C)cc2)cc2c1CC(C)(C)CC2=O`, the Potency is 8.2 µM (active). As for `COc1ccc2[nH]c(=O)c(-c3noc(-c4ccc(F)cc4)n3)cc2c1`, the Potency result was “inactive”.

Turning to `COc1ccc(/C=C2\NC(=O)[C@@H]3Cc4ccccc4CN3C2=O)cc1`, the activity change, negative = growth inhibition was -14.1% [at 9.04 µM] (inactive).

`COc1ccc(C(=O)Nc2c(N)nc(SCC(=O)Nc3ccc(C(C)=O)cc3)[nH]c2=O)cc1`: the Potency result is “inactive”. With `CN(CC(=O)Nc1ccccc1Cl)C(=O)COc1cccc2c1OC(C)(C)C2`, the Potency result was “inactive”.

Turning to `Cc1nc2ccc(S(=O)(=O)N(C)CC(=O)NC(C)c3ccccc3)cc2s1` (stereo unspecified), the Potency entry was “inactive”.

Consider `CC(C)c1ccc(Cc2nnc(NCCCO)[nH]c2=O)cc1`, for which the Potency entry was “inactive”. Take `COCc1c(C(=O)N/N=C(\C)c2ccncc2)nnn1-c1nonc1N`: the Potency result is “inactive”. On the same count and under the same terms, as for `CCN(CC)c1ccc(C(=O)Nn2c(C)nc3ccccc3c2=O)cc1`, the entry is “inactive”; as for `CC(C)Nc1ccc(-n2nc3ccccc3[n+]2[O-])cc1`, “inactive”; as for `CCCCNc1ccc(-c2nc(-c3ccncc3)no2)cc1[N+](=O)[O-]`, “inactive”. Consider `NC(N)=N/N=C/c1ccc(Cl)c([N+](=O)[O-])c1`, for which the Potency is 11.6 µM (active). Regarding `COC(=O)CC(CC(=O)OC)n1cccc1`, the Potency result was “inactive”.

On to `CCOC(=O)CNC(=O)/C(=C\c1ccc(F)cc1)NC(=O)c1ccccc1`, for which the Potency result is “inactive”. Same read-out and setting: the same measure for `COc1ccccc1OCc1nnc(SCC(N)=O)n1-c1ccccc1`: “inactive”; for `COc1cc(C(C(=O)NC2CCCC2)N(C(=O)c2ccco2)c2ccccc2C(C)=O)cc(OC)c1OC` (stereo unspecified): “inactive”. Same read-out and setting: as for `COc1ccc(-n2c(C)nc3c(cnn3-c3ccc(F)cc3)c2=O)cc1`, the figure is 23.1 µM (active); as for `CC(C)CNC(=O)C(=O)NCc1ccccc1`, “inactive”; as for `Cc1ccc2ncc(C(=O)Nc3ccc(OC(F)(F)F)cc3)c(=O)n2c1`, “inactive”. Still for that read-out and setting: the same measure for `Cc1csc(/N=C/N(C)C)c1C#N`: “inactive”.

In the case of `Cc1cc(C)cc(N(CC(=O)NC2CCCC2)C(=O)CCC(=O)Nc2nccs2)c1`, the Potency entry was “inactive”. `Cc1ccc(NC(=O)C(=O)NCC(c2cccnc2)N2CCOCC2)cc1` (stereo unspecified): the Potency result is “inactive”.

Take `O=S(=O)(Nc1ccc2[nH]ncc2c1)c1ccccc1Cl`: the Potency entry was “inactive”. Same read-out and setting: the same measure for `Cn1c(N)c(C(=O)COC(=O)c2ccccc2NCc2ccco2)c(=O)n(C)c1=O`: “inactive”; for `COC(=O)[C@@H](Cc1ccccc1)NC(=O)NCCc1ccccc1`: “inactive”.

Consider `N#Cc1c(N)sc2c1CCN(C(=O)OCc1ccccc1)C2`, for which the Potency entry is “inactive”. The same measure, in the same setting: the same measure for `Cc1ccc(C)c2sc(NC(=O)c3ccc(S(=O)(=O)N4CCCC4)cc3)nc12`: 29.1 µM (active); for `CSc1ccccc1OCc1cc(C(=O)N2C[C@H]3CC[C@H]2C3)no1`: “inactive”; for `Cc1nn(CC(=O)N2CCN(c3cccc(C(F)(F)F)c3)CC2)c(=O)c2cc3sccc3n12`: “inactive”.

Take `CNS(=O)(=O)c1cccc(C(=O)NCC2CCCCC2)c1`: the Potency result is “inactive”. The same measure, in the same setting: the same measure for `O=C(NCCN1CCOCC1)c1cc(Sc2cccc(Cl)c2)nc2ccccc12`: “inactive”; for `Cc1sc2ncnc(N3CCC(C(=O)NNC(=O)c4ccc(F)cc4)CC3)c2c1C`: 18.4 µM (active); for `CCS(=O)(=O)N1CCC(C(=O)N2CCN(c3ccccc3)CC2)CC1`: “inactive”. For the molecule `CC(C)(C)C(=O)NC1CC2CCCC(C1)N2C(=O)Nc1ccccc1F` (stereo unspecified), the Potency result was “inactive”. Still for that read-out and setting: the same measure for `S=C1SCN(CCN2CCOCC2)CN1Cc1ccccc1`: 5.01 µM (active); for `O=C(NOCc1ccccc1)c1cccc([N+](=O)[O-])c1`: “inactive”; for `C=CCN1C(=O)C2(OCCCO2)c2cccc(Cl)c21`: “inactive”. Turning to `Cc1ccccc1C1=NC(C(F)(F)F)(C(F)(F)F)c2c(n(-c3ccc(F)cc3)c(=O)[nH]c2=O)N1`, the Potency was 18.4 µM (active). Still for that read-out and setting: as for `CCCCc1nnc(NC(=O)CS(=O)(=O)Cc2ccccc2)s1`, the entry is “inactive”. Same read-out and setting: the same measure for `CC1CC(C)CN(S(=O)(=O)c2ccc(C(=O)NN3CCOCC3)cc2)C1` (stereo unspecified): “inactive”.

For the molecule `Cc1ccc(Nc2nnc(SC(C)C(=O)NC3CC3)s2)cc1` (stereo unspecified), the Potency entry was “inactive”. Consider `COc1ccc(NC(=O)N2CCCC2C(=O)NCc2ccccc2Cl)cc1` (stereo unspecified), for which the Potency result is “inactive”.

With `CC1(C(=O)NCC2CCOCC2)Cc2c(-c3cccc(C(N)=O)c3)ccnc2O1` (stereo unspecified), the Potency was 25.9 µM (active). Still for that read-out and setting: the same measure for `CCCCc1cc2c(s1)CCCC/C2=N/O`: “inactive”; for `COc1ccc(CCNC(=O)Cc2ccc(C)cc2)cc1OC`: “inactive”. In the case of `COc1ccccc1CC(=O)Nc1ccc(S(=O)(=O)N2CCCC2)cc1`, the Potency result was “inactive”. Same read-out and setting: as for `Cc1cc(Br)ccc1NC(=O)c1sc2ncn(CC(=O)N3CCN(c4ccccn4)CC3)c(=O)c2c1C`, the entry is “inactive”. On to `CC(=O)N/N=C/c1cc2c(cc1[N+](=O)[O-])OCO2`, for which the Potency entry is “inactive”. The same measure, in the same setting: as for `CC(=NNC(=S)N1CCCCCC1)c1ccccn1`, the figure is 0.0092 µM (active).

With `CCc1c(C)nc(N)n2c(SCC(=O)NC3CCCCC3)nnc12`, the Potency result is “inactive”. Still for that read-out and setting: the same measure for `COc1cc([N+](=O)[O-])ccc1NC(=O)COC(=O)CCOc1ccc(C)cc1`: 6.51 µM (active). For the molecule `CCOc1cc(/C=N/NC(=O)CN2CCCCC2)ccc1O`, the Potency result is “inactive”.

With `C[C@H]1CN([C@@H](C)CO)C(=O)CCCn2cc(nn2)CO[C@@H]1CN(C)S(=O)(=O)c1cccs1`, the Potency result was “inactive”. The same measure, in the same setting: the same measure for `COc1ccc(C(=O)CCc2ccccc2O)c(OC)c1`: “inactive”.

For `COC(=O)c1cnc(Nc2cc(C)ccc2OC)c2ccccc12`, the Potency result is “inactive”. Same read-out and setting: as for `CC(=O)c1c(C)oc2ccc(NS(=O)(=O)c3ccc(C(=O)O)cc3)cc12`, the entry is “inactive”; as for `O=C(NNC(=O)c1cccc(S(=O)(=O)Nc2ccc(Cl)cc2)c1)c1ccc(=O)[nH]c1`, “inactive”. Still for that read-out and setting: as for `O=C(CSc1nnc(-c2ccncc2)n1-c1ccc(Cl)cc1)Nc1ccc(C(=O)O)cc1`, the entry is “inactive”; as for `CC1(c2ccc3ccccc3c2)NC(=O)N(CC(N)=O)C1=O` (stereo unspecified), “inactive”. On the same count and under the same terms, as for `Cc1c(C(=O)NCc2ccccc2)cnn1-c1ccccc1`, the entry is “inactive”; as for `CCOC(=O)c1sc(=S)n2c1[nH]c(=O)c1ccc(C(=O)OC)cc12`, 10.3 µM (active); as for `Cc1ccccc1NC(=O)Cn1c(=O)n(CC2CCCO2)c(=O)c2ccccc21` (stereo unspecified), “inactive”.

Turning to `O=C(c1cccs1)n1nc(NCc2ccccc2)nc1NCc1ccccc1`, the Potency entry was “inactive”. The same measure, in the same setting: the same measure for `COc1cccc(/C=C/C(=O)OCC(=O)N2CCN(c3ccccc3)CC2)c1`: “inactive”; for `CCS(=O)(=O)Nc1cc(C(=O)OC)ccc1C(=O)OC`: “inactive”.
